# Biological target: GST-NTL6(1-168) (Arabidopsis thaliana, UniProt Q9SCK6 1-168)
# Assay: universal protein binding microarray (PBM); transcription factors of Arabidopsis thaliana; high values mean tight binding
# Settings: protein: recombinant; tags: GST; chain copies: 2; dsDNA, one strand shown
# Outline: (§1)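 Protein amounts were determined by A280 or anti-GST western blot after glutathione–Sepharose 4B purification of GST-tagged proteins induced in cells, with zinc acetate included for zinc-finger proteins. Duplicate runs at 200 to 500 nM final were done on custom all-10-mer Agilent 4 × 180K arrays made double-stranded by primer extension. The normalised enrichment score (E-score) over gapped and ungapped 8-mers is the measure of binding.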
# GST-NTL6(1-168), sequence (Q9SCK6 1-168): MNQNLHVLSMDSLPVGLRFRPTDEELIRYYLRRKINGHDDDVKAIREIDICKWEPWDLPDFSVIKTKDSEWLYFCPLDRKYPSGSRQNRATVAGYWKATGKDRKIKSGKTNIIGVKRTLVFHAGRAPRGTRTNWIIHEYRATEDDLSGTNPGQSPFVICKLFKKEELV
row,Sequence,binding signal [E-score]
1,CGAAGTCA,0.0962
2,GAAGGTCA,0.116
3,AGGTCAAT,0.137
4,GGAAGTCA,0.132
5,TGACTGCA,0.0778
6,AAAGTCTT,0.0508

# Biological target: T1, GST-ANAC019 NAC domain (Arabidopsis thaliana, UniProt Q9C932 14-162)
# T1 sequence: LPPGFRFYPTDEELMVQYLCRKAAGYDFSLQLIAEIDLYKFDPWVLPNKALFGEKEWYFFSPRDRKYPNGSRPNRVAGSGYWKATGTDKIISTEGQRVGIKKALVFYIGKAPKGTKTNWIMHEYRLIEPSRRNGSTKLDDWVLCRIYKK
# Assay: as above
# Settings: protein: recombinant; tags: GST; chain copies: 2; dsDNA, one strand shown
# Outline: as §1
row,Sequence,binding signal [E-score]
1,GACCAAGA,0.0567
2,CCGTCAAC,0.0816
3,GGTGGTCA,0.0992
4,GGTCAAGA,0.09
5,GGAAGTCA,0.0521
6,GTAGGTCA,0.129
7,TGACCCCA,0.0651
8,CTGACCAC,0.0574
9,GCGTTGAC,0.0691
10,GAAAAGTC,0.139
11,GCTGACCA,0.0761
12,GTGTCAAC,0.0933
13,CACGGTCA,0.052
14,AGTCAGAC,0.0719
15,CCGTTGAC,0.157
16,CAGTCAGA,0.0745
17,GAAGACCA,0.0558
18,CGTTGACC,0.0797
19,GAGTCAAC,0.14
20,CAGTTGAC,0.135

# Biological target: T2, GST-ANAC055(1-171) (Arabidopsis thaliana, UniProt Q9LDY8 1-171)
# T2 sequence: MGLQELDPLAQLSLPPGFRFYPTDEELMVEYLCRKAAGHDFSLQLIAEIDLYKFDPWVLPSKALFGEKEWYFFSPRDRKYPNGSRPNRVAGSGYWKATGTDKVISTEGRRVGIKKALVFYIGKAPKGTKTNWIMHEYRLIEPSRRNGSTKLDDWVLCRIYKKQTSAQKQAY
# Assay: as above
# Settings: protein: recombinant; tags: GST; chain copies: 2; dsDNA, one strand shown
# Outline: as §1
row,Sequence,binding signal [E-score]
1,ATTTGACC,0.079
2,AGGTCAAT,0.0969
3,TCGTCAAA,0.0878
4,CTCGTCAA,0.0602
5,TGACTGCA,0.0624
6,GTTTGACA,0.0647
7,AAAGTCTT,0.109
8,GACTTGAC,0.11
9,ACTTGACT,0.0752
10,GAATTGAC,0.0993
11,CAGTTGAC,0.0582

# Biological target: T3, GST-ATAF1 NAC domain (Arabidopsis thaliana, UniProt Q39013 7-158)
# T3 sequence: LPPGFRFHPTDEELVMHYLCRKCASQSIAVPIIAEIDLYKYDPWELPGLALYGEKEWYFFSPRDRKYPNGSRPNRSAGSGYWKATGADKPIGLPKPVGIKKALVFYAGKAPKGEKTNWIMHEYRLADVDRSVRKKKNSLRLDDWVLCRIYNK
# Assay: as above
# Settings: protein: recombinant; tags: GST; chain copies: 2; dsDNA, one strand shown
# Outline: as §1
row,Sequence,binding signal [E-score]
1,GATTTGAC,0.122
2,AGGTTGAC,0.13
3,GTTGACGA,0.0784
4,TCGTCAAA,0.0946
5,CTCGTCAA,0.0515
6,GAAAAGTC,0.137
7,TGACTGCA,0.0918
8,GCAGTCAA,0.0666
9,GTTTGACA,0.101
10,CGTTTGAC,0.0858
11,GAAAGTCA,0.0574
12,GACTTGAC,0.199
13,ACTTGACT,0.186
14,GAATTGAC,0.092
15,AGTCAATG,0.0527
16,CAGTTGAC,0.112

# Biological target: T4, GST-ANAC092(1-285) full length (Arabidopsis thaliana, UniProt Q9FKA0 1-285)
# T4 sequence: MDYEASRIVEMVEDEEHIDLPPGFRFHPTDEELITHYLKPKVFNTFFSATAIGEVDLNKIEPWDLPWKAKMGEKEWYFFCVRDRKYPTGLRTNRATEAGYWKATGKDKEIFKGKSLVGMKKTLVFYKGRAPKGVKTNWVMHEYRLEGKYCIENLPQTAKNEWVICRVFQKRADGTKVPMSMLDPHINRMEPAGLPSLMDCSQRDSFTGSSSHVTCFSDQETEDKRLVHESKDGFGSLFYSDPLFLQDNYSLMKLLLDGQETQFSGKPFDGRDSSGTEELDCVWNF
# Assay: as above
# Settings: protein: recombinant; tags: GST; chain copies: 2; dsDNA, one strand shown
# Outline: as §1
row,Sequence,binding signal [E-score]
1,GGTCAAGA,0.0594
2,GGAAGTCA,0.0837
3,CCGTTGAC,0.0578
4,GAAAGTCA,0.0781
5,GACTTGAC,0.0614
6,ACTTGACT,0.0808
7,GAATTGAC,0.0675

# Biological target: T5, GST-NAP(1-166) (Arabidopsis thaliana, UniProt O49255 1-166)
# T5 sequence: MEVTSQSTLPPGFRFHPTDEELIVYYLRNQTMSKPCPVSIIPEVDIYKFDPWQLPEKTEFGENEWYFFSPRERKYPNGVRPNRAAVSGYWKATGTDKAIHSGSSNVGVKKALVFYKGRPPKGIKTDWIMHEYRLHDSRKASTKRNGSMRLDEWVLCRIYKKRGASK
# Assay: as above
# Settings: protein: recombinant; tags: GST; chain copies: 2; dsDNA, one strand shown
# Outline: as §1
row,Sequence,binding signal [E-score]
1,GCGTTGAC,0.116
2,CTCGTCAA,0.0553
3,GAAAAGTC,0.145
4,GTGTCAAC,0.0561
5,GCAGTCAA,0.0815
6,CGTTTGAC,0.0589
7,CCGTTGAC,0.126
8,CGTTGACC,0.0594
9,CAGTTGAC,0.0525

# Biological target: T6, GST-NST2(1-184) (Arabidopsis thaliana, UniProt Q9M274 1-184)
# T6 sequence: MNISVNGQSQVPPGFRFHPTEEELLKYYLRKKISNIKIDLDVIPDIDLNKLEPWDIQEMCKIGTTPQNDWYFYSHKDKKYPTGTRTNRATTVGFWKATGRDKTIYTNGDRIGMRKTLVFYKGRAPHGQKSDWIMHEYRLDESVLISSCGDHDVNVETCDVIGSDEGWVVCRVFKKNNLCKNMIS
# Assay: as above
# Settings: protein: recombinant; tags: GST; chain copies: 2; dsDNA, one strand shown
# Outline: as §1
row,Sequence,binding signal [E-score]
1,GGTCAAGA,0.08
2,TCGTCAAA,0.0744
3,GAAAAGTC,0.0971
4,GTTTGACA,0.0521
5,CGTTTGAC,0.0861
6,ACTTGACT,0.0742
7,GAATTGAC,0.0714
8,AGTCAATG,0.0628
9,CAGTTGAC,0.0574

# Biological target: T7, GST-NTL8 NAC domain (Arabidopsis thaliana, UniProt Q9XIN7 14-156)
# T7 sequence: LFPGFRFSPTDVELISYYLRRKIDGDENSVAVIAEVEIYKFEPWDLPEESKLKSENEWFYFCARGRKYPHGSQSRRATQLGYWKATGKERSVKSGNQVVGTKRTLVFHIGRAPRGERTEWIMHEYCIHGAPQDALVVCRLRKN
# Assay: as above
# Settings: protein: recombinant; tags: GST; chain copies: 2; dsDNA, one strand shown
# Outline: as §1
row,Sequence,binding signal [E-score]
1,CGAAGTCA,0.132
2,GAAGGTCA,0.0878
3,GGAAGTCA,0.0895
4,GTAGGTCA,0.0647
5,GAAAAGTC,0.19
6,GCAGTCAA,0.0556
7,CACGGTCA,0.063
8,GACTTGAC,0.0707
9,GAATTGAC,0.051
10,CGTTGACC,0.123

# Biological target: GST-WRKY1(266-371) (Arabidopsis thaliana, UniProt Q9SI37 266-371)
# Sequence (Q9SI37 266-371): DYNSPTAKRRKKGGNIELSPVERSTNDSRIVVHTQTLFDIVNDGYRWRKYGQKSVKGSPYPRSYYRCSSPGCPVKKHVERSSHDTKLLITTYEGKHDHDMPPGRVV
# Assay: as above
# Settings: protein: recombinant; tags: GST; dsDNA, one strand shown
# Outline: as §1
row,Sequence,binding signal [E-score]
1,GATTTGAC,0.464
2,CGAAGTCA,0.42
3,AGGTTGAC,0.474
4,ATTTGACC,0.481
5,GAAGGTCA,0.426
6,GACCAAGA,0.403
7,CCGTCAAC,0.451
8,AGGTCAAT,0.478
9,GGTGGTCA,0.43
10,GTTGACGA,0.453
11,GGTCAAGA,0.477
12,TCGTCAAA,0.432
13,GGAAGTCA,0.429
14,GTAGGTCA,0.416
15,TGACCCCA,0.428
16,CTGACCAC,0.41
17,GCGTTGAC,0.488
18,CTCGTCAA,0.424
19,GAAAAGTC,0.413
20,GCTGACCA,0.462

row,Sequence,binding signal [E-score]
1,GTGTCAAC,0.404
2,TGACTGCA,0.413
3,GCAGTCAA,0.478
4,GTTTGACA,0.417
5,CACGGTCA,0.44
6,CGTTTGAC,0.476
7,AGTCAGAC,0.442
8,AAAGTCTT,0.429
9,CCGTTGAC,0.49
10,GAAAGTCA,0.461
11,GACTTGAC,0.458
12,ACTTGACT,0.456
13,GAATTGAC,0.439
14,CAGTCAGA,0.404
15,AGTCAATG,0.481
16,GAAGACCA,0.442
17,CGTTGACC,0.496
18,GAGTCAAC,0.487
19,CAGTTGAC,0.477

# From article PMC4081100, “A DNA-binding-site landscape and regulatory network analysis for NAC transcription factors in Arabidopsis thaliana”
